# Results filed as inconclusive are left out. A call without a number means that no potency is given here. Active and inactive are the calls of the source. Calls follow the shape of the dose curve; as a rule, active = well fitted inhibition curve with a large enough effect; inconclusive = small, poorly fitted or top-dose-only effect; inactive = no such curve, though single readings can be large or run the other way. Where a SMILES comes first, the peptide text is derived from it. [ ]: non-standard residue; d: D form. Ala(indol-2-yl) = N[C@@H](Cc1cc2ccccc2[nH]1)C(=O)O; Aib = CC(C)(N)C(=O)O
# System: Zika virus NS2B-NS3 protease (unlinked complex)
# Test: Primary screen GU Rhodamine qHTS for Zika virus inhibitors: Unlinked NS2B-NS3 protease assay (AID 1347159); also: nearly all actives have a fitted effect of over 60% in size
# Settings: Recombinant ZIKV NS2B-NS3 protease, Rhodamine110 substrate fluorescence; series mostly up to 107 µM
# Summary of the method: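 In dose–response format, inhibition of unlinked protease (25 nM) was measured with 1.5 microM bis-peptide Rhodamine110 substrate. Aprotinin served as the intraplate control.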
row,Compound,Potency
1,CC(=O)OC[C@]12C[C@H](O)C(C)=C[C@H]1O[C@@H]1[C@H](O)[C@@H](O)[C@@]2(C)[C@]12CO2,inactive
2,CC[C@H]1C[C@@H]2CC[C@@H](O2)[C@@H](C)C(=O)O[C@H](CC)C[C@H]2CC[C@H](O2)[C@H](C)C(=O)O[C@@H](C)C[C@@H]2CC[C@@H](O2)[C@@H](C)C(=O)O[C@H](CC)C[C@H]2CC[C@H](O2)[C@H](C)C(=O)O1,inactive
3,CC(=O)OC[C@]12C[C@H](O)C(C)=C[C@H]1O[C@@H]1[C@H](O)[C@@H](OC(C)=O)[C@@]2(C)[C@]12CO2,inactive
4,CO[C@H]1[C@H](O)[C@H](O[C@H]2CC[C@]3(C=O)C4CC[C@]5(C)[C@H](C6=CC(=O)OC6)CC[C@]5(O)C4CC[C@@H]3C2)O[C@@H](C)[C@@H]1O (some centres not stated),inactive
5,C[C@H]1O[C@@H](n2cnc3c(N)ncnc32)C[C@@H]1O,inactive
6,CO[C@H]1[C@@H](O)[C@@H](C)O[C@@H](O[C@@H]2C=C3C(OC(C)=O)CC4(O)C(CC[C@]5(C)[C@@H](C6=CC(=O)OC6)CC[C@]45O)[C@@]3(C)CC2)[C@@H]1O (some centres not stated),inactive
7,CN(C)c1cc2c(cc1Sc1nc3c(N)nccc3n1CCNCC(C)(C)C)OCO2,inactive

# System: Zika virus NS2B-NS3 protease (linked construct)
# Test: Primary screen NINDS Rhodamine qHTS for Zika virus inhibitors (AID 1347160); also: nearly all actives have a fitted effect of over 55% in size
# Settings: purified NS2B-NS3 protease, Rhodamine110 substrate fluorescence; series mostly up to 57.1 µM
# Summary of the method: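 Each compound, titrated, sat 15 min with 25 nM linked protease before 1.5 microM Rhodamine110 substrate went in. Fluorescence gain over the next 15 min, in pH 8.0 Tris with Tween 20, gave Hill-fitted curves.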
Compound,Potency,"activity change, negative = inhibition"
COC1CC(O[C@H]2CC[C@]3(C)C4CC[C@]5(C)[C@@H](C6=CC(=O)OC6)[C@@H](OC(C)=O)C[C@]5(O)C4CC[C@@H]3C2)OC(C)C1O (some centres not stated),inactive,
C[C@H]1O[C@@H](O[C@H]2CC[C@]3(C=O)C4CC[C@]5(C)[C@@H](C6=CC(=O)OC6)CC[C@]5(O)[C@@H]4CC[C@]3(O)C2)C[C@@H](O)[C@@H]1O (some centres not stated),inactive,
CC1=CC2OC3[C@H](O)C[C@@](C)([C@]34CO4)[C@@]2(CO)[C@H](O)C1=O (some centres not stated),inactive,
COC1CC(O[C@H]2CC[C@@]3(C)C(CCC4C3CC[C@]3(C)[C@@H](C5=CC(=O)OC5)CC[C@]43O)C2)OC(C)C1O (some centres not stated),inactive,
CC(C)(C)[C@]1(O)C[C@@H]2OC(=O)C[C@@]23C(=O)O[C@@H]2OC(=O)[C@@H](O)[C@]213,inactive,
C[C@H]1C/C=C/[C@H]2[C@@H]3O[C@]3(C)[C@@H](C)[C@H]3[C@H](Cc4ccccc4)NC(=O)[C@]32OC(=O)O/C=C/[C@@](C)(O)C1=O,inactive,
CNC(=O)c1cc(C#N)cc(C)c1NC(=O)c1cc(Br)nn1-c1ncccc1Cl,inactive,
COC1CC(O[C@H]2CC[C@]3(C=O)C4CC[C@]5(C)[C@@H](C6=CC(=O)OC6)CC[C@]5(O)[C@@H]4CC[C@@H]3C2)OC(C)C1O[C@@H]1O[C@H](CO)[C@@H](O[C@@H]2O[C@H](CO)[C@@H](O)[C@H](O)[C@H]2O)[C@H](O)[C@H]1O (some centres not stated),inactive,
CC[C@@H]1C[C@H]2CC[C@H](O2)[C@H](C)C(=O)O[C@@H](C)C[C@@H]2CC[C@@H](O2)[C@@H](C)C(=O)O[C@H](CC)C[C@H]2CC[C@H](O2)[C@H](C)C(=O)O[C@@H](C)C[C@@H]2CC[C@@H](O2)[C@@H](C)C(=O)O1,inactive,
CC(=O)O[C@@H]1[C@@H](O)[C@H]2O[C@@H]3C=C(C)[C@@H](O)C[C@]3(CO)[C@]1(C)[C@]21CO1,inactive,
CO[C@H]1C[C@H](O[C@H]2CC[C@@]3(C)C(=CCC4C3CC[C@]3(C)[C@@H](C5=CC(=O)OC5)CC[C@]43O)C2)O[C@@H](C)[C@@H]1O[C@@H]1O[C@H](CO[C@@H]2O[C@H](CO)[C@@H](O)[C@H](O)[C@H]2O)[C@@H](O)[C@H](O)[C@H]1O (some centres not stated),inactive,
c1cncc(OC[C@@H]2CCN2)c1,inactive,
CC(=O)OC[C@]12C[C@H](OC(=O)CC(C)C)C(C)=C[C@H]1O[C@@H]1[C@H](O)C[C@@]2(C)[C@]12CO2,inactive,
CNc1ccc2oc(C[C@H]3O[C@@]4(CC[C@H]3C)O[C@H](C(C)C(=O)c3ccc[nH]3)[C@H](C)C[C@H]4C)nc2c1C(=O)O (some centres not stated),inactive,
COc1ccc2c3c([nH]c2c1)C(C=C(C)C)N1C(=O)C2CCCN2C(=O)C1C3 (configuration not stated),inactive,
CC(C)(NC(=O)[C@@H](N)Cc1ccc(O)cc1)C(=O)N[C@@H](Cc1cc2ccccc2[nH]1)C(=O)N[C@@H](Cc1ccccc1)C(=O)O (H-Y[Aib][Ala(indol-2-yl)]F-OH),,-10.9% [at 10.7 µM] (inactive)
CC[C@H]1C2CC3[C@@H]4N(C)c5ccccc5[C@]45C[C@@H]([C@H]2[C@H]5O)N3[C@@H]1O,inactive,
CC1=C[C@H]2O[C@@H]3C[C@H]4OC(=O)/C=C/C=C/C(=O)OCC/C(C)=C/C(=O)OC[C@@]2(CC1)[C@]4(C)[C@]31CO1,inactive,
C=C(CO)C(=O)O[C@H]1CC(=C)[C@@H]2C[C@H](O)C(=C)[C@@H]2[C@H]2OC(=O)C(=C)[C@@H]21,inactive,
CC1CCCC(=O)CCC/C=C/c2cc(O)cc(O)c2C(=O)O1 (configuration not stated),inactive,
CC[C@@]1(O)C(=O)OCc2c1cc1n(c2=O)Cc2cc3c(OC)cccc3nc2-1,inactive,
CC[C@H]1C[C@@H]2CC[C@@H](O2)[C@@H](C)C(=O)O[C@H](CC)C[C@H]2CC[C@H](O2)[C@H](C)C(=O)O[C@@H](C)C[C@@H]2CC[C@@H](O2)[C@@H](C)C(=O)O[C@H](CC)C[C@H]2CC[C@H](O2)[C@H](C)C(=O)O1,inactive,
CO[C@H]1[C@H](O)[C@H](O[C@H]2CC[C@]3(C=O)C4CC[C@]5(C)[C@H](C6=CC(=O)OC6)CC[C@]5(O)C4CC[C@@H]3C2)O[C@@H](C)[C@@H]1O (some centres not stated),inactive,
C[C@H]1O[C@@H](n2cnc3c(N)ncnc32)C[C@@H]1O,inactive,
CO[C@H]1[C@@H](O)[C@@H](C)O[C@@H](O[C@@H]2C=C3C(OC(C)=O)CC4(O)C(CC[C@]5(C)[C@@H](C6=CC(=O)OC6)CC[C@]45O)[C@@]3(C)CC2)[C@@H]1O (some centres not stated),inactive,
